Data as given in PubChem BioAssay AID1159580 (chemical genetic matrix, 2015).
Out of some 5,500 compounds screened, about 2,000 (36%) were called active. Inconclusive results (about 18%) are left out. Rule as the data show it: active = normalized growth mostly below about 0.91 (no sharp cut-off); inconclusive = no clear call, values can overlap the other calls; inactive = mostly above about 0.92. The list shows a part of the results.

Assay: chemical genetic growth profiling, strain panel (AID 1159580);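 also: tested at 20 µM; growth read once vehicle control cultures reached saturation at 30 °C; 1 = growth at the plate median or of vehicle wells; lower values mean less growth of the strain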
Conditions: growth OD
[1] = S. cerevisiae deletion strains, locus YDR150W, strain NUM1, active compounds read low
[2] = S. cerevisiae deletion strains, locus YJR075W, strain HOC1, active compounds read low
[3] = S. cerevisiae deletion strains, locus YNL153C, strain GIM3, active compounds read low
[4] = S. cerevisiae deletion strains, locus YPL241C, strain CIN2, active compounds read low

Measured: normalized growth

COc1cc2c(cc1O)CC[C@@H]1[C@@H]2CC[C@]2(C)[C@@H](O)CC[C@@H]12
inactive: S. cerevisiae deletion strains, locus YAL040C, strain CLN3, active compounds read low 1.02 | S. cerevisiae deletion strains, locus YCL061C, strain MRC1 (second series), active compounds read low 1 | [1] 0.964 | S. cerevisiae deletion strains, locus YDR363W, strain ESC2, active compounds read low 1.02 | S. cerevisiae deletion strains, locus YER002W, strain NOP16, active compounds read low 0.994 | S. cerevisiae deletion strains, locus YGR078C, strain PAC10, active compounds read low 1 | [2] 1.03 | [3] 0.936 | S. cerevisiae deletion strains, locus YNL175C, strain NOP13, active compounds read low 1.01 | S. cerevisiae deletion strains, locus YNL197C, strain WHI3, active compounds read low 1.03 | S. cerevisiae deletion strains, locus YNL224C, strain SQS1, active compounds read low 1.03 | S. cerevisiae deletion strains, locus YOR083W, strain WHI5 (second series), active compounds read low 0.982 | [4] 0.996

CC12CCC3c4ccc(OCc5ccccc5)cc4CCC3C1C[C@@H](O)[C@@H]2O (some centres undefined)
active: S. cerevisiae deletion strains, locus YBR229C, strain ROT2, active compounds read low 0.0599 | S. cerevisiae deletion strains, locus YCL029C, strain bik1, active compounds read low 0.0651 | S. cerevisiae deletion strains, locus YDL035C, strain GPR1, active compounds read low 0.1 | S. cerevisiae deletion strains, locus YDL074C, strain BRE1, active compounds read low 0.0834 | S. cerevisiae deletion strains, locus YDL101C, strain DUN1, active compounds read low 0.0689 | S. cerevisiae deletion strains, locus YDL134C, strain PPH21, active compounds read low 0.055 | S. cerevisiae deletion strains, locus YDL185W, strain tfp1, active compounds read low 0.058 | S. cerevisiae deletion strains, locus YDL192W, strain arf1, active compounds read low 0.0627 | S. cerevisiae deletion strains, locus YDR101C, strain arx1, active compounds read low 0.127 | [1] 0.355 | S. cerevisiae deletion strains, locus YDR162C, strain NBP2, active compounds read low 0.0538 | S. cerevisiae deletion strains, locus YDR318W, strain mcm21, active compounds read low 0.076 | S. cerevisiae deletion strains, locus YDR388W, active compounds read low 0.066 | S. cerevisiae deletion strains, locus YDR502C, strain sam2, active compounds read low 0.0938 | S. cerevisiae deletion strains, locus YEL061C, strain CIN8, active compounds read low 0.0518 | S. cerevisiae deletion strains, locus YER110C, active compounds read low 0.0937 | S. cerevisiae deletion strains, locus YER155C, strain BEM2, active compounds read low 0.0637 | S. cerevisiae deletion strains, locus YER167W, strain BCK2, active compounds read low 0.0557 | S. cerevisiae deletion strains, locus YGL078C, strain dbp3, active compounds read low 0.106 | S. cerevisiae deletion strains, locus YGL086W, strain mad1, active compounds read low 0.0655 | S. cerevisiae deletion strains, locus YGL248W, strain PDE1, active compounds read low 0.0599 | S. cerevisiae deletion strains, locus YGR135W, strain pre9, active compounds read low 0.265 | S. cerevisiae deletion strains, locus YGR252W, strain gcn5, active compounds read low 0.133 | S. cerevisiae deletion strains, locus YHR030C, strain SLT2, active compounds read low 0.0559 | S. cerevisiae deletion strains, locus YHR079C, strain IRE1 (second series), active compounds read low 0.0829 | S. cerevisiae deletion strains, locus YHR094C, strain hxt1, active compounds read low 0.0776 | S. cerevisiae deletion strains, locus YHR129C, strain ARP1, active compounds read low 0.0606 | S. cerevisiae deletion strains, locus YHR200W, strain rpn10, active compounds read low 0.0742 | S. cerevisiae deletion strains, locus YIL066C, strain RNR3, active compounds read low 0.0563 | S. cerevisiae deletion strains, locus YIL073C, strain SPO22, active compounds read low 0.112 | S. cerevisiae deletion strains, locus YIL125W, strain kgd1, active compounds read low 0.0668 | S. cerevisiae deletion strains, locus YIR030C, strain dcg1, active compounds read low 0.104 | S. cerevisiae deletion strains, locus YJL095W, strain BCK1, active compounds read low 0.062 | S. cerevisiae deletion strains, locus YJL134W, strain LCB3, active compounds read low 0.0681 | S. cerevisiae deletion strains, locus YJL168C, strain set2, active compounds read low 0.0842 | S. cerevisiae deletion strains, locus YJL187C, strain SWE1 (second series), active compounds read low 0.0613 | S. cerevisiae deletion strains, locus YJR043C, strain POL32, active compounds read low 0.0826 | [2] 0.0841 | S. cerevisiae deletion strains, locus YKL009W, strain mrt4, active compounds read low 0.0811 | S. cerevisiae deletion strains, locus YKL068W, active compounds read low 0.187 | S. cerevisiae deletion strains, locus YKL085W, strain MDH1 (second series), active compounds read low 0.068 | S. cerevisiae deletion strains, locus YKL085W, strain MDH1, active compounds read low 0.068 | S. cerevisiae deletion strains, locus YKL190W, strain CNB1, active compounds read low 0.0552 | S. cerevisiae deletion strains, locus YKR001C, strain vps1, active compounds read low 0.062 | S. cerevisiae deletion strains, locus YLR039C, strain RIC1, active compounds read low 0.0869 | S. cerevisiae deletion strains, locus YLR058C, strain SHM2, active compounds read low 0.0598 | S. cerevisiae deletion strains, locus YLR102C, strain apc9, active compounds read low 0.0693 | S. cerevisiae deletion strains, locus YLR262C, strain YPT6, active compounds read low 0.103 | S. cerevisiae deletion strains, locus YLR268W, strain sec22, active compounds read low 0.0915 | S. cerevisiae deletion strains, locus YLR330W, strain CHS5, active compounds read low 0.0559 | S. cerevisiae deletion strains, locus YLR342W, strain FKS1 (second series), active compounds read low 0.0702 | S. cerevisiae deletion strains, locus YLR371W, strain rom2, active compounds read low 0.0664 | S. cerevisiae deletion strains, locus YLR418C, strain cdc73, active compounds read low 0.101 | S. cerevisiae deletion strains, locus YML016C, strain PPZ1, active compounds read low 0.0511 | S. cerevisiae deletion strains, locus YML032C, strain rad52, active compounds read low 0.0688 | S. cerevisiae deletion strains, locus YML124C, strain tub3, active compounds read low 0.117 | S. cerevisiae deletion strains, locus YMR078C, strain ctf18, active compounds read low 0.0734 | S. cerevisiae deletion strains, locus YMR223W, strain ubp8, active compounds read low 0.0801 | S. cerevisiae deletion strains, locus YMR307W, strain GAS1, active compounds read low 0.114 | S. cerevisiae deletion strains, locus YNL067W, strain RPL9B, active compounds read low 0.093 | S. cerevisiae deletion strains, locus YNL128W, strain TEP1, active compounds read low 0.0726 | [3] 0.0573 | S. cerevisiae deletion strains, locus YNL233W, strain BNI4, active compounds read low 0.0603 | S. cerevisiae deletion strains, locus YNL250W, strain rad50, active compounds read low 0.0963 | S. cerevisiae deletion strains, locus YNL271C, strain bni1, active compounds read low 0.129 | S. cerevisiae deletion strains, locus YNL298W, strain CLA4, active compounds read low 0.0669 | S. cerevisiae deletion strains, locus YNL307C, strain MCK1, active compounds read low 0.0674 | S. cerevisiae deletion strains, locus YNR052C, strain pop2, active compounds read low 0.0752 | S. cerevisiae deletion strains, locus YOL006C, strain TOP1, active compounds read low 0.114 | S. cerevisiae deletion strains, locus YOL012C, strain htz1 0.149 | S. cerevisiae deletion strains, locus YOL147C, strain pex11, active compounds read low 0.0612 | S. cerevisiae deletion strains, locus YOR061W, strain CKA2, active compounds read low 0.0522 | S. cerevisiae deletion strains, locus YOR069W, strain VPS5, active compounds read low 0.0556 | S. cerevisiae deletion strains, locus YOR136W, strain idh2, active compounds read low 0.077 | S. cerevisiae deletion strains, locus YOR144C, strain elg1, active compounds read low 0.0719 | S. cerevisiae deletion strains, locus YOR184W, strain ser1, active compounds read low 0.0768 | S. cerevisiae deletion strains, locus YOR316C, strain cot1, active compounds read low 0.0738 | S. cerevisiae deletion strains, locus YPL055C, strain LGE1, active compounds read low 0.0696 | [4] 0.0593 | S. cerevisiae deletion strains, locus YPR119W, strain clb2, active compounds read low 0.0659 | S. cerevisiae deletion strains, locus YPR141C, strain kar3, active compounds read low 0.106 | S. cerevisiae deletion strains, locus YPR163C, strain tif3, active compounds read low 0.0746 | S. cerevisiae deletion strains, locus YPR167C, strain met16, active compounds read low 0.0654 | S. cerevisiae deletion strains, strain wtn01, active compounds read low 0.107 | S. cerevisiae strains, strain wild type, active compounds read low 0.0526
inactive: S. cerevisiae deletion strains, locus YBR021W, strain FUR4, active compounds read low 0.995
